Measurements published in PubChem BioAssay (NCI).
About 83,000 compounds went through this panel and 20% of them were active in at least one assay; those are over-represented in the sample as a whole.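 Activity criterion: percent growth below 10, measured after cells in 96-well plates were exposed to a single compound concentration for 48 hours.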 A number with no mark means an inactive call. Calls of active or inactive are those of the source.

Key:
Test in all cases: NCI-60 one-dose screen, 48 h (100 = growth as untreated, 0 = no growth, -100 = all killed)
SK-MEL-2 melanoma = settings: 10 µM unless noted
EKVX NSCLC = settings: 10 µM unless noted
SN12C renal = settings: 10 µM unless noted
UO-31 renal = settings: 10 µM unless noted
TK-10 renal = settings: 10 µM unless noted
ACHN renal = settings: 10 µM unless noted
CAKI-1 renal = settings: 10 µM unless noted
A498 renal = settings: 10 µM
HL-60(TB) leukemia = settings: 10 µM unless noted
CCRF-CEM leukemia = settings: 10 µM unless noted
MOLT-4 leukemia = settings: 10 µM unless noted
SR leukemia = settings: 10 µM unless noted
RPMI-8226 leukemia = settings: 10 µM unless noted
OVCAR-8 ovarian = settings: 10 µM unless noted
OVCAR-5 ovarian = settings: 10 µM unless noted
OVCAR-4 ovarian = settings: 10 µM unless noted
SK-OV-3 ovarian = settings: 10 µM unless noted
OVCAR-3 ovarian = settings: 10 µM unless noted
HS 578T breast = settings: 10 µM unless noted
IGROV1 ovarian = settings: 10 µM unless noted

SMILES | growth (SK-MEL-2 melanoma) | growth (EKVX NSCLC) [%] | growth (SN12C renal) | growth (UO-31 renal) | growth (TK-10 renal) | growth (ACHN renal) | growth (CAKI-1 renal) | growth (A498 renal) | growth (HL-60(TB) leukemia) | growth (CCRF-CEM leukemia) | growth (MOLT-4 leukemia) | growth (SR leukemia) | growth (RPMI-8226 leukemia) | growth (OVCAR-8 ovarian) | growth (OVCAR-5 ovarian) | growth (OVCAR-4 ovarian) | growth (SK-OV-3 ovarian) | growth (OVCAR-3 ovarian) | growth (HS 578T breast) | growth (IGROV1 ovarian)
COc1ccc2nc(NC(=O)COc3cc(/C=C\c4cc(OC)c(OC)c(OC)c4)ccc3OC)sc2c1 | 16.7% | 44.7 | 45.3% | 14.7% | 23.6% | 42.8% | 6.25% (active) | -5.19% (active) | 25% | 22.6% | 12.9% | 28% | 20.9% | 24% | 71.6% | 49% | 8.6% (active) | -39% (active) | -5.92% (active) | 
O=c1[nH]cc(N(CCCl)CCCl)c(=O)[nH]1 | 102% | 101 | 59.3% | 42.9% | 86.8% | 15.5% | 12.8% | 101% | -9.89% (active) | 31% | 15.3% | 10.4% | 77.8% |  | 70.1% | 105% | 93.3% | 98.5% | 87.8% | 50.2%
C/C(=C\c1ccn(-c2ccc(N)cc2)n1)[C@@H]1C[C@@H]2O[C@]2(C)CCC[C@H](C)[C@H](O)[C@@H](C)C(=O)C(C)(C)[C@@H](O)CC(=O)O1 | 35.8% | 54.7 | 39.6% | 38.5% | 54.6% | 45.7% | 43.2% | -0.818% (active) | 5.9% (active) | 16.8% | 13.3% | 19% | 15.6% | 29.5% | 32.9% | 67.4% |  | 2% (active) | 17.8% | 40.3%
c1cc2c(c3c1CCNC3)OCO2 | 101% | 95.6 | 100% | 90.2% | 101% | 111% | 91.1% | 118% | 101% | 124% | 100% | 93% | 109% | 107% | 108% | 110% |  | 118% | 112% | 99.9%
CN1C(=O)C(=Cc2cn(Cc3ccccc3)c3ccccc23)C(=O)N(C)C1=O | 81.5% | 82.1 | 103% | 54.3% | 4.63% (active) | 84.5% | 60.4% | -83.1% (active) | 64.4% | 92% | 96.8% | 68.6% | 35.9% | 90.5% | -6.96% (active) | 49.8% | 51.8% | 71.2% |  | 
Cc1cc(N(CCCl)CCCl)ccc1C=Nc1cccnc1 | 101% | 104 | 57.2% | 70.3% | 56.1% | 48.3% | 12.7% | -72.3% (active) | 41.4% | 61.4% | 52.1% | 43.9% | 78.3% | 78.2% | 28.2% |  |  | 87.5% | 113% | 99.2%
CN(CCCCN(C)CCOS(C)(=O)=O)CCOS(C)(=O)=O | 102% | 112 | 71.9% | 71.5% | 98.7% | 24.9% | 2.42% (active) | 85.3% | 61.4% | 50.3% | 28% | 12.1% | 90.8% | 72.6% | 97.6% |  | 86.7% | 103% | 95.3% | 65.8%
Cc1ccc(Nc2nc3c(s2)C2=CC[C@@H]4[C@H](CC[C@]5(C)C(=O)CC[C@@H]45)[C@@]2(C)CC3)cc1 | 46.3% | 56.7 | 60% | 48.3% | 53.5% | 20.1% | 34.3% | 51.3% | 34% | 7.68% (active) | 12.3% | 12.9% | -15.8% (active) | 58.4% |  |  | 36.6% | 16.7% | 28.1% | 65%
Fc1ccc(C2=CCNCC2)cc1 | 109% | 86.2 | 73% | 84.7% | 86.5% | 108% | 79.5% | 87.8% | 109% | 118% | 106% | 114% | 122% | 100% | 82.3% | 111% | 104% | 102% | 114% | 
CNC(=O)Oc1cccc(C(F)(F)F)c1 | 106% | 139 | 93.7% | 96.3% | 105% | 114% | 117% | 106% | 114% | 90.6% | 97.1% | 111% | 87.4% | 87.6% | 114% |  | 108% | 125% | 121% | 120%
C[CH2][Sn]([Cl])([Cl])[CH2]C.Oc1ccccc1C=NCCN=Cc1ccccc1O | 116% | 96.9 | 101% | 72.8% | 117% | 97.5% | 86.5% | 103% | 113% | 92.5% | 86.1% | 103% | 91.9% | 100% | 104% |  | 101% | 103% | 100% | 98.9%
O=C([O][Hg][CH2]C1COCC([CH2][Hg][O]C(=O)c2ccccc2)O1)c1ccccc1 (centres undefined) | 105% | 103 | 56.8% | -12.1% (active) | 38.1% | 70.6% | 57.2% | 114% | 23.1% | -10.3% (active) | -2.46% (active) | 46.8% | 71.8% | 94% | 134% | 90.1% | 118% | -94% (active) |  | 
CC1(C)CN1P(=O)(N1CC1(C)C)N1CC1(C)C (centres undefined) | 115% | 124 | 109% | 85% | 118% | 112% | 110% | 102% | 90% | 106% | 96.6% | 91.3% | 105% |  | 115% | 97.9% | 102% | 118% |  | 114%
CCCCCCCCCCCCCCCCCC1OC[C@H](COC(=O)O[C@@H](C(=O)O[C@H]2C[C@@]3(O)[C@@H](OC(=O)c4ccccc4)[C@@H]4[C@]5(OC(C)=O)CO[C@@H]5C[C@H](O)[C@@]4(C)C(=O)[C@H](OC(C)=O)C(=C2C)C3(C)C)[C@@H](NC(=O)c2ccccc2)c2ccccc2)O1 (some centres undefined) | 75% | 93.7 | 56.8% | 98.1% | 99.8% | 96.2% | 81% | 72% | 23.3% | 44.8% | 55.1% | 44.9% | 17.5% | 61.5% | 41.5% |  | 62.8% | 31.9% | 60.7% | 42.9%
COc1ccc(C/C(C)=C(\c2ccc(OCCN3CCOCC3)cc2)c2ccc(OC(=O)Cc3ccccc3)cc2)cc1 | -80.6% (active) | 17.9 | -73.7% (active) | -84.6% (active) | -46.1% (active) | -3.31% (active) | 7.71% (active) | -90.5% (active) | -59.3% (active) | -13.7% (active) | -14.5% (active) | -38.2% (active) | -42.4% (active) | -1.48% (active) | 3.16% (active) | 4% (active) |  | -93.4% (active) | -42.1% (active) | 1.9% (active)
COc1cc(NC(C)CCCNC2CN3CCC2CC3)c2ncccc2c1 (centres undefined) | 91.7% | 71.2 | 86% | 38.3% | 79.8% | 84.9% | 78.1% | 57.2% | 65.9% | 77.7% | 74.2% | 84.9% | 72.9% | 75.9% | 92.8% |  | 93.4% | 11% | 65.2% | 69.1%
